# Inconclusive results are not listed. A number with no mark means an inactive call. Calls of active or inactive are those of the source. Calls come from the whole dose curve; as a rule, active = well fitted activation curve with a large enough effect in the signal ratio in the repeat runs, with a control signal flat (not every such curve was filed as active); inconclusive = weak or mixed curves; inactive = flat fitted curve, though single readings scatter; the % refers to the signal ratio.
# Experiment: qHTS assay for small molecule activators of the heat shock response signaling pathway (AID 743210)
# Conditions: HeLa HSE-bla reporter, beta-lactamase ratio, 5 h; series mostly up to 62.6 µM; activation: at the top concentration
# Description: U.S. Tox21 Program National Center for Advancing Translational Sciences [NCATS] NIH Chemical Genomics Center [NCGC] U.S. Environmental Protection Agency [EPA] National Institutes of Environmental Health Sciences [NIEHS] National Toxicology Program [NTP] U.S. Food and Drug Administration [FDA] Tox21 Assay Overview: Various chemicals, environmental and physiological stress conditions may lead to the activation of heat shock response/ unfolded protein response (HSR/UPR). There are three heat shock transcription factors (HSFs) (HSF-1, -2, and -4) mediating transcriptional regulation of the human HSR. To identify the compounds that activate HSR signaling, HSE-bla HeLa cell line (Invitrogen, Carlsbad, CA, USA) containing a beta-lactamase reporter gene under the control of the heat shock response elements was used to screen the Tox21 10K compound library.
# Tox21 Assay Protocol Summary: The CellSensor HSE-bla HeLa cells (Invitrogen, Carlsbad, CA, USA) were dispensed at 1500 cells/6uL/well into 1536-well black wall/clear bottom plates using a Multidrop combi (Thermo Fisher Scientific, Waltham, MA) dispenser. After the assay plates were incubated at 37 C and 5% CO2 overnight, 23 nL of compounds dissolved in DMSO, positive controls or DMSO only was transferred to the assay plate by a Pintool station (Kalypsys, San Diego, CA). The plates were incubated at 37 C for 5 h. After 1 uL of LiveBLAzerTM B/G FRET substrate was added using a Flying Reagent Dispenser (Beckman Coulter, Indianapolis, IN, USA), the plates were incubated at room temperature for 2.5 h, and fluorescence intensity was measured by an Envision plate reader (PerkinElmer, Shelton, CT).
# % is set by controls: 0 for no effect and ±100 for the full control effect; potency is the fitted concentration of half-maximal effect.
SMILES,activation,Potency
CCc1nn(CCCN2CCN(c3cccc(Cl)c3)CC2)c(=O)n1CCOc1ccccc1,0.4%,
CC(=O)OCC(=O)[C@@]12OC(C)(C)O[C@@H]1C[C@H]1[C@@H]3C[C@H](F)C4=CC(=O)C=C[C@]4(C)[C@@]3(F)[C@@H](O)C[C@@]12C,-0.475%,
CC[C@@H]([C@H](C)O)n1ncn(-c2ccc(N3CCN(c4ccc(OC[C@@H]5CO[C@@](Cn6cncn6)(c6ccc(F)cc6F)C5)cc4)CC3)cc2)c1=O,1.87%,
NC(=O)Cn1c(=O)cc(CCN2CCN(c3nccc4sccc34)CC2)c2ccc(F)cc21,0.496%,
Cc1ccc(S(=O)(=O)NC2CCCCC2)cc1,1.22%,
CCCCCCCCCCOS(=O)(=O)O,0.056%,
CCCCCCCCCCCCCCC[C@H](O)[C@@H](N)CO,1.03%,
Nc1c(I)cc(I)c(C(=O)N(CCC(=O)O)c2ccccc2)c1I,-0.74%,
Nc1ccc(C(=O)OCCCOC(=O)c2ccc(N)cc2)cc1,0.0461%,
O=S(=O)(c1ccccc1)c1ccc(Cl)cc1,0.42%,
CC#N,-0.388% [at 81.1 µM],
C=CC(C)(C)CC(=O)OC,0.223% [at 81.1 µM],
C/C(=N/NC(=O)c1ccncc1)C(=O)O,-0.266%,
O=C(Nc1ccccc1)Nc1ccccc1,-0.397% [at 81.1 µM],
Cc1ccc(Nc2nccc(N(C)c3ccc4c(C)n(C)nc4c3)n2)cc1S(N)(=O)=O,1.83%,
CC1=CC(=O)CC(C)(C)C1(O)/C=C/C(C)=C\C(=O)O (stereo not given),-0.149%,
CCN(Cc1cccc(S(=O)(=O)O)c1)c1ccc(C(=C2C=CC(=[N+](CC)Cc3cccc(S(=O)(=O)[O-])c3)C=C2)c2ccccc2)cc1,0.0572%,
CCC(Cc1ccccc1)(C(=O)c1ccc(N2CCOCC2)cc1)N(C)C (stereo not given),3.49%,
NC(=O)Nc1ccc(Cl)c(Cl)c1,-0.556%,
CC1=C(/C=C/C(C)=C\C=C\C(C)=C\C(=O)O)C(C)(C)CCC1,1.35%,

SMILES,activation,Potency
CC(=O)Oc1ccc(C(=C2CCCCC2)c2ccc(OC(C)=O)cc2)cc1,,26.6 µM (active)
Nc1ccc(S(=O)(=O)O)c(N)c1,-1.4%,
COC(OC)(C(=O)c1ccccc1)c1ccccc1,0.178%,
CO[C@H]1C=CO[C@@]2(C)Oc3c(C)c(O)c4c(O)c(c5c(c4c3C2=O)=NC2(CCN(CC(C)C)CC2)N=5)NC(=O)/C(C)=C\C=C/[C@H](C)[C@H](O)[C@@H](C)[C@@H](O)[C@@H](C)[C@H](OC(C)=O)[C@@H]1C,-1.75%,
NC(=O)Nc1ccc(Cl)cc1,0.0551%,
CCCCCCOC(=O)C(C)C,-1.05%,
CCOC(=O)CC(=O)C(=O)OCC,0.765%,
CCCCN(CCCC)C(=S)SSC(=S)N(CCCC)CCCC,,1.37 µM (active)
CCCCC/C(=C\c1ccccc1)CO,-0.955% [at 81.1 µM],
CCOC(=O)OCC,-0.639% [at 81.1 µM],
CCCCC(=O)O[C@]1(C(=O)CO)[C@@H](C)C[C@H]2[C@@H]3CCC4=CC(=O)C=C[C@]4(C)[C@@]3(F)[C@@H](O)C[C@@]21C,-0.573%,
COc1ccccc1N=Nc1c(S(=O)(=O)O)cc2cc(S(=O)(=O)O)cc(NC(C)=O)c2c1O,-0.595%,
O=S1OCCO1,3.45% [at 81.1 µM],
COCCOC,-0.457%,
O=Cc1c(Cl)cccc1Cl,1.02% [at 81.1 µM],
NC(=O)N(O)[C@@H]1C=C[C@H](Oc2cccc(Oc3ccc(F)cc3)c2)C1,0.0874%,
Oc1ccc(Nc2ccccc2)cc1,-0.0858%,
CC(CCO)CCc1ccccc1 (stereo not given),-0.49%,
C=CC(=C)CCCC(C)(C)OC(C)=O,-0.207%,
COC(=O)c1cc(S(N)(=O)=O)ccc1OC,-0.93%,

# Reference: PubChem BioAssay (Tox21)
